Results published in the supplement of paper PMC10338343.
± gives the standard deviation.

Each sequence was assayed on EfPiwi piRISC loaded with piRNA #1 (26 nt) (assay: pre-steady-state target cleavage rate (min^-1); auxiliary factor: 500 nM Ephydatia muelleri Gtsf1; guide: piRNA #1 5'p-UGAGGUAGUAGGUUGUAUAGUAUCCA; MIWI and MILI are mouse PIWI proteins and EfPiwi is from a freshwater sponge; tags in brackets are library labels; higher = faster piRNA-guided slicing of the target).
How it was run: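 The pre-steady-state cleavage rate was derived from a burst-and-steady-state fit of Cleave-'n-Seq data. For these assays, 1 nM active affinity-purified piRISC loaded with a single synthetic guide was mixed with […] a transcribed, DNA-blocked target RNA library in HEPES–potassium acetate buffer at 33 °C, with or without 500 nM GTSF1 partner protein, for 0–8 or 0–960 min. Sequencing counts of uncleaved targets were normalised to depth and to weakly complementary targets, and k3 was capped at 0.0001 min^-1 after three trials were pooled.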

GGAGACCAUGCUAUACAACCUACUACCUCA and GGAGUGGAUACUAUACUUCCUACUACCUCA are within error of each other in “pre-steady-state target cleavage rate” value: 0.00746 ± 0.0043 for the first, 0.0195 ± 0.01 for the second.

“GGAGUGGAUACUAUACAACCUACUAGGAGA [g6:g26:cont:t1A]” and GGAGACCUAACUAUACAAGCCUACUACCUCA are within error of each other in “pre-steady-state target cleavage rate” value: 0.00291 ± 0.0023 for the first, 0.00432 ± 0.0033 for the second.

GGAGUGGAUACUAUACAACCUACAACCUGA and GGAGUGGAUACUAUACAACCUACUAGCUGA are within error of each other in “pre-steady-state target cleavage rate” value: 0.00253 ± 0.0013 for the first, 0.00461 ± 0.0027 for the second.

GGAGAGGAAACUAUACAACCAACUACCUCA and GGAGUGGAUACUAUACAACCACUACCUCA are within error of each other in “pre-steady-state target cleavage rate” value: 0.00523 ± 0.0026 for the first, 0.00771 ± 0.0031 for the second.

Going from GGAGACGAUACUAUACAACCUACUACCUAA to GGAGACCAUACUAUACAACCUACUUGGUCA, the “pre-steady-state target cleavage rate” value falls from 0.103 ± 0.033 to 0.00392 ± 0.0029.

First: GGAGUGGAUACUAUACAACCUACUUGCUCA
Second: GGAGACCUAUGAUAUGUACCUAUUACCUCA
The “pre-steady-state target cleavage rate” value of the first is higher: 0.0047 ± 0.0026 for the first, under 0.0001 for the second.

GGAGAGGAUACUAUACAACCUACUUCCUGA and GGAGACGAUACUAUACAAGCCUACUACCUCA are within error of each other in “pre-steady-state target cleavage rate” value: 0.00331 ± 0.0022 for the first, 0.00444 ± 0.0036 for the second.

GGAGACGAUACUAUACAAGCUACAACCUCA and GGAGUGGAUACUAUACAAGCUACUACCUGA are within error of each other in “pre-steady-state target cleavage rate” value: 0.00442 ± 0.0022 for the first, 0.00454 ± 0.0019 for the second.

First: GGAGACCUAUGUAUACAACCUAGUACCUCA
Second: GGAGAGGAUACUAUUCAACCUACUACCUCA
The “pre-steady-state target cleavage rate” value of the first is lower: 0.00291 ± 0.0029 for the first, 0.012 ± 0.0057 for the second.

GGAGAGGAUACUAUACAACCUAGAUCCUCA and GGAGACCAUACUAUACAUCCUACUUCCUCA are within error of each other in “pre-steady-state target cleavage rate” value: 0.00241 ± 0.0021 for the first, 0.00272 ± 0.0026 for the second.

GGAGUGGAUACUAUACAACCAUGUACCUCA and GGAGACGAUACUAUACAACCUUCUAGCUCA are within error of each other in “pre-steady-state target cleavage rate” value: 0.00412 ± 0.0026 for the first, 0.00455 ± 0.0027 for the second.

GGAGUGCAUACUAUACAACCAACUACCUCA and GGAGUGGAUACUAUACAACCUACUUCCACA are within error of each other in “pre-steady-state target cleavage rate” value: 0.00484 ± 0.0026 for the first, 0.00294 ± 0.0024 for the second.

Compared with GGAGAGGAUACUAUACAACCUAGUACCACA, GGAGUGGAUACUAUAGCAACCUACUACCUCA is higher in “pre-steady-state target cleavage rate” value: 0.00381 ± 0.0016 for the first, 0.0919 ± 0.034 for the second.

Compared with GGAGACCUAACUAUACAACCUACUACCUCCA, GGAGACCUUACUAUACAACCUACUACCUUCA is higher in “pre-steady-state target cleavage rate” value: 0.015 ± 0.0066 for the first, 0.0532 ± 0.019 for the second.

GGAGUGGAUACUAUACAACCUACAAGCUCA and GGAGUGGAUACUAUACAACCUACUACCAGA are within error of each other in “pre-steady-state target cleavage rate” value: 0.00192 ± 0.0017 for the first, 0.00419 ± 0.0019 for the second.

Compared with GGAGACCUAUGAUAUCAACCAAGUACCUCA, GGAGAGGAUACUAUACAACCAACAACCUCA is higher in “pre-steady-state target cleavage rate” value: under 0.0001 for the first, 0.00224 ± 0.0022 for the second.

Going from GGAGACCUAUGAUAUCAACCUACAUGCUCA to GGAGACGAUACUAUACAACCUUGUACCUCA, the “pre-steady-state target cleavage rate” value rises from under 0.0001 to 0.00308 ± 0.002.

GGAGACCAUACUAUACAACCUGACUACCUCA and GGAGACCUAACUAUACACCUACUACCUCA are within error of each other in “pre-steady-state target cleavage rate” value: 0.00545 ± 0.0032 for the first, 0.00586 ± 0.0042 for the second.

Going from GGAGACCUAUGAUAUGUACCUUCUACCUGA to GGAGUGGAUAGUAUACAACCUACAACCUCA, the “pre-steady-state target cleavage rate” value rises from under 0.0001 to 0.00254 ± 0.0017.

In the case of GGAGUGGAUACUCAUACAACCUACUACCUCA, the “pre-steady-state target cleavage rate” value is reported as 0.0153 ± 0.0069.
